Measured values from PubChem BioAssay (NCATS).
Records with an inconclusive call do not appear. Where a call stands in place of a potency, no number is given. Values without a mark were called inactive. Activity calls are given as the source filed them. Calls follow the shape of the dose curve; as a rule, active = well fitted curve in the direction sought with a large enough effect; inconclusive = small, poorly fitted or top-dose-only effect, or another doubt; inactive = no such curve, though single readings can be large; an effect the other way counts as inactive or inconclusive.

Experiments:
PA-1 = assay: Primary qHTS to identify gynecologic anti-cancer compounds using libraries of approved drugs and bioactive compounds (AID 1345084); details: Gynecologic cancer cell panel viability, ATPlite luminescence, 48 h; series mostly up to 57.5 µM; also: nearly all actives have a fitted effect of over 55% in size
How it was run: (§1)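 In this quantitative HTS, cell killing is estimated from loss of ATP-dependent luciferase light. Cells see five compound concentrations over a 48 h exposure.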

Tov112D = assay: as above; details: Gynecologic cancer cell panel viability, ATPlite luminescence, 48 h; series mostly up to 57.5 µM
How it was run: as §1

JEG-3 = assay: as above; details: Gynecologic cancer cell panel viability, ATPlite luminescence, 48 h; series mostly up to 57.5 µM
How it was run: as §1

SKOV3 = assay: as above; details: Gynecologic cancer cell panel viability, ATPlite luminescence, 48 h; series mostly up to 57.5 µM
How it was run: as §1

Tov-21-G = assay: as above; details: Gynecologic cancer cell panel viability, ATPlite luminescence, 48 h; series mostly up to 57.5 µM
How it was run: as §1

OV90 = assay: as above; details: Gynecologic cancer cell panel viability, ATPlite luminescence, 48 h; series mostly up to 57.5 µM
How it was run: as §1

[1] = Drug repurposing screens with cells derived from glioblastoma tumor samples (AID 1345199); details: GBM patient neurospheres viability, ATP luminescence, 48 h; also: nearly all actives have a fitted effect of over 40% in size
How it was run: (§2)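 Primary testing used CD133+ neurospheres from four GBM patients, seven concentrations, 48 h exposure and ATP-based viability; confirmation added three slower-growing patient lines.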

astro = assay: as above; details: viability, ATP luminescence, 48 h; series mostly up to 45.9 µM
How it was run: as §2

[2] = at 45.9 µM (top of the series), tumour line B
[3] = at 45.9 µM (top of the series), tumour line D
[4] = at 46.1 µM (top of the series), tumour line C
[5] = at 20 µM (top of the series), tumour line C
[6] = at 21.2 µM (top of the series), tumour line B
[7] = at 21.2 µM (top of the series), tumour line D
[8] = at 21.3 µM (top of the series), tumour line A
Potency is read from the fitted curve at half-maximal effect.

## CNC(=O)c1ccc(Nc2ncc(C(F)(F)F)c(NCc3nccnc3N(C)S(C)(=O)=O)n2)cc1
PA-1
  Potency: 4.47 µM (active)
Tov112D
  Potency: 22.4 µM (active)

## C=Cc1cc(O)cc2nc(-c3ccc(O)c(F)c3)oc12
JEG-3
  Potency: inactive
PA-1
  Potency: inactive
SKOV3
  Potency: inactive
Tov-21-G
  Potency: inactive
Tov112D
  Potency: inactive

## NCc1ccc(OCCCc2sc(-c3ccc4c(c3)/C(=N/Nc3nc5ccccc5s3)CCC4)nc2C(=O)O)cc1
JEG-3
  Potency: inactive
PA-1
  Potency: inactive
Tov-21-G
  Potency: inactive
Tov112D
  Potency: inactive

## Cc1cc(N2CCCCC2)nc2ccccc12
OV90
  Potency: inactive
PA-1
  Potency: inactive
Tov-21-G
  Potency: inactive
Tov112D
  Potency: inactive

## CC(C)Nc1cc(-c2c[nH]c(C(=O)N[C@H](CO)c3cccc(Cl)c3)c2)c(Cl)cn1
JEG-3
  Potency: inactive
SKOV3
  Potency: inactive
Tov112D
  Potency: inactive

## CN(C)C/C=C/C(=O)Nc1ccc(C(=O)Nc2cccc(Nc3ncc(Cl)c(-c4c[nH]c5ccccc45)n3)c2)cc1
JEG-3
  Potency: 3.55 µM (active)
PA-1
  Potency: 0.891 µM (active)
Tov112D
  Potency: 0.631 µM (active)

## COc1cc(N2CCC(O)CC2)ccc1Nc1cc(Nc2ccccc2S(=O)(=O)C(C)C)c2cc[nH]c2n1
JEG-3
  Potency: inactive
OV90
  Potency: inactive
SKOV3
  Potency: inactive
Tov-21-G
  Potency: inactive
Tov112D
  Potency: inactive

## C=C[C@](C)(CC/C=C(\C)C(=O)O)O[C@@H]1OC[C@H](O)[C@H](O)[C@H]1O
JEG-3
  Potency: inactive
OV90
  Potency: inactive
SKOV3
  Potency: inactive
Tov-21-G
  Potency: inactive
Tov112D
  Potency: inactive

## CC1(C)CC[C@]2(C(=O)O)CC[C@]3(C)C(=CCC4[C@@]5(C)CCC(O[C@@H]6OC[C@H](O)[C@H](O)[C@H]6O[C@@H]6O[C@H](CO)[C@@H](O)[C@H](O)[C@H]6O)[C@@](C)(CO)C5CC[C@]43C)[C@@H]2C1 (stereo partly drawn)
JEG-3
  Potency: inactive
OV90
  Potency: inactive
SKOV3
  Potency: inactive
Tov-21-G
  Potency: inactive
Tov112D
  Potency: inactive

## CC(CO[C@@H]1O[C@H](COC(=O)/C=C/c2ccc(O)c(O)c2)[C@@H](O)[C@H](O)[C@H]1O)C1(O)COC(=O)C1 (stereo partly drawn)
OV90
  Potency: inactive
PA-1
  Potency: inactive
SKOV3
  Potency: inactive
Tov-21-G
  Potency: inactive
Tov112D
  Potency: inactive

## COC(=O)[C@@]1(O)C=CC[C@@H]2[C@@]3(C)C[C@@H](c4ccoc4)OC(=O)[C@H]3CC[C@]21C
JEG-3
  Potency: inactive
OV90
  Potency: inactive
SKOV3
  Potency: inactive
Tov-21-G
  Potency: inactive
Tov112D
  Potency: inactive

## CC1(C)C[C@H]2C3=CCC4[C@@]5(C)CC[C@H](O[C@H]6O[C@H](C(=O)O)[C@@H](O)[C@H](O)[C@H]6O[C@H]6O[C@H](CO)[C@@H](O)[C@H](O)[C@H]6O[C@@H]6O[C@H](CO)[C@@H](O)[C@H](O)[C@H]6O)[C@](C)(CO)C5CC[C@@]4(C)[C@]3(C)CC[C@@]2(C)[C@H](O[C@@H]2OC[C@H](O)[C@H](OC3O[C@H](CO)[C@@H](O)[C@H](O)[C@H]3O)[C@H]2O)[C@@H]1O (stereo partly drawn)
JEG-3
  activity change, negative = cytotoxicity: 2.5% [at 6.55 µM]
OV90
  activity change, negative = cytotoxicity: -1.3% [at 6.55 µM]
SKOV3
  activity change, negative = cytotoxicity: -2.8% [at 6.55 µM]
Tov-21-G
  activity change, negative = cytotoxicity: 3.65% [at 6.55 µM]
Tov112D
  activity change, negative = cytotoxicity: -3.08% [at 6.55 µM]

## CCn1c2ccccc2c2cc(CNC)ccc21
JEG-3
  Potency: inactive
PA-1
  Potency: inactive
SKOV3
  Potency: inactive
Tov-21-G
  Potency: inactive
Tov112D
  Potency: inactive

## COc1ccc(C[C@@H](C)NC[C@H](O)c2ccc(O)c(NC=O)c2)cc1
[1]; [2]
  activity, negative = cell killing: -17.2%
[1]; [3]
  activity, negative = cell killing: 5.61%
[1]; [4]
  activity, negative = cell killing: -20.1%
[1]; tumour line A
  Potency: 12.6 µM (active)
astro
  Potency: inactive

## Cc1ccccc1OCC(O)CNCCOc1ccc(C(N)=O)cc1 (stereo not drawn)
[1]; [2]
  activity, negative = cell killing: 6.35%
[1]; [3]
  activity, negative = cell killing: -24%
[1]; [4]
  activity, negative = cell killing: -1.19%
[1]; tumour line A
  Potency: 17.8 µM (active)

## N[C@H](C(=O)O)[C@@H]1CC(Cl)=NO1
[1]; [3]
  activity, negative = cell killing: -29.2%
[1]; at 46 µM (top of the series), tumour line A
  activity, negative = cell killing: -38.5%
[1]; tumour line C
  Potency: 6.51 µM (active)

## CC(C)N=c1cc2n(-c3ccc(Cl)cc3)c3ccccc3nc-2cc1Nc1ccc(Cl)cc1
[1]; [5]
  activity, negative = cell killing: -8.51%
[1]; tumour line A
  Potency: 5.01 µM (active)

## CCOC(=O)O[C@]1(C(=O)COC(=O)CC)CC[C@H]2[C@@H]3CCC4=CC(=O)C=C[C@]4(C)[C@H]3[C@@H](O)C[C@@]21C
[1]; [5]
  activity, negative = cell killing: 2.55%
[1]; [6]
  activity, negative = cell killing: -5.02%
[1]; [7]
  activity, negative = cell killing: -9.53%
[1]; [8]
  activity, negative = cell killing: -19.6%

## CN(C)CC/C=C1/c2ccccc2CSc2ccccc21
[1]; [5]
  activity, negative = cell killing: -1.3%
[1]; [6]
  activity, negative = cell killing: -26.2%
[1]; tumour line A
  Potency: 12.6 µM (active)
[1]; tumour line D
  Potency: 12.6 µM (active)
astro
  Potency: inactive

## COCC(=O)Nc1cc(Sc2ccccc2)ccc1N=C(NC(=O)OC)NC(=O)OC
[1]; [4]
  activity, negative = cell killing: -20.6%
[1]; tumour line A
  Potency: 6.31 µM (active)

## CC(C)(C)C(=O)OCOC(=O)[C@@H]1N2C(=O)[C@@H](N=CN3CCCCCC3)[C@H]2SC1(C)C
[1]; [5]
  activity, negative = cell killing: -7.48%
[1]; [6]
  activity, negative = cell killing: -4.41%
[1]; [7]
  activity, negative = cell killing: 17.4%
[1]; [8]
  activity, negative = cell killing: -13.2%

## CC(NNC(=O)c1ccccc1)c1ccccc1 (stereo not drawn)
[1]; [2]
  activity, negative = cell killing: -15.6%
[1]; [3]
  activity, negative = cell killing: -19.2%
[1]; [4]
  activity, negative = cell killing: -40.2%
